# Test results: PubChem BioAssay AID926 (National Center for Advancing Translational Sciences (NCATS), 2007)
# Several values for one entry are separate records, joined by “and”; a condition that tells them apart may be missing. Equal values may be shown once. Among all 73,000 compounds or so, about 350 (0.48%) were called active. Not shown: some 17% with an inconclusive outcome. The call rests on the fitted dose curve; in most records, active means well fitted activation curve with a large enough effect in the main read-out, with a control signal flat (not every such curve was filed as active); inconclusive means small, poorly fitted or top-dose-only effect, or a change in a side signal; inactive means no such curve, though single readings can be large or run the other way; reference of the percent scale not stated here. The sample as a whole holds a higher share of actives than the screen did.
# Experiments:
# [1] = qHTS Assay for Agonists of the Thyroid Stimulating Hormone Receptor; settings: HEK293-CNG-TSHR cells, membrane potential dye, cAMP; measured here: parental cells max response
# Source text: (§1) NIH Chemical Genomics Center [NCGC]
# (§2) NIH Molecular Libraries Screening Centers Network [MLSCN]
# (§3) PI Name: Dr. Marvin Gershengorn, NIH
# (§4) Thyroid Stimulating Hormone Receptor
# (§5) TSH is an alpha/beta heterodimeric glycoprotein hormone secreted from the anterior pituitary gland which belongs to the glycoprotein hormone family. The actions of TSH are mediated by a seven-transmembrane receptor, which upon TSH binding couples preferentially to the G-alpha (s) protein (Gs), resulting in activation of adenylate cyclase and increase in cyclic adenosine 3', 5' monophosphate (cAMP). The TSH receptor (THSR) is mainly expressed in thyroid follicular cells and regulates their growth and function. Recombinant TSH is used to activate TSHR in patients with thyroid cancer receiving thyroid hormone suppression therapy and to screen for residual tumor after surgery, but it is expensive and must be administered intramuscularly. An orally active small molecule TSHR agonist would serve as an invaluable research tool for studying TSHR pharmacology and physiology, and would have multiple advantages in therapeutic settings. However, no selective small molecule agonist of the TSH receptor exists, and no small molecule screen for TSHR agonists has ever been reported.
# (§6) This cell based assay utilized a cyclic nucleotide gated ion channel (CNG) as a biosensor for cAMP induction by potential TSHR agonists.
# (§7) HEK 293 cells stably expressing the TSHR as well as a modified CNG were purchased from BD biosciences. Stimulation of cAMP production causes the CNG to open and subsequent membrane depolarization to occur. A fluorescent membrane potential dye (BD biosciences) was utilized to detect cAMP stimulation in TSHR cells.
# (§8) The cells were maintained in DMEM medium (Invitrogen) containing 10 % FBS (Hyclone), 100 units/ml Penicillin, 100 ug/ml Streptomycin (Invitrogen), and 250 ug/ml Geneticin (Invitrogen) and 1 ug/ml Puromycin (Invitrogen) at 37C in 5% CO2. HEK 293 cells expressing CNG but without TSHR (parental cells) were used in concert to control for compounds signaling through endogenous receptors and targets of HEK 293 cells.
# (§9) NCGC Assay Protocol Summary:
# (§10) High Throughput Screening. Freshly passaged cells (TSHR or parental) were dispensed into 1536-well assay plates at 4 ul/well in DMEM containing phenol red (Invitrogen), 10% FCS (Hyclone), and 100 units/ml Penicillin, 100 ug/ml Streptomycin (Invitrogen) and incubated at 37 C with 5% CO2 for 20 to 36 hrs before the robotic screening. The screen was initiated by addition of 4 ul/well membrane potential dye containing 100 uM RO 20-1724 (Sigma Aldrich), followed by 60 min incubation at room temperature to allow for dye equilibration across the cell membrane. 23 nl/well compound or control was then added to the assay plates, which were incubated for additional 30 min before reading a Envision fluorescence plate reader (Perkin Elmer) in bottom-read mode for fluorescence intensity (emission at 590 nm).
# (§11) Keywords: Thyroid-stimulating hormone TSH, TSHR, TSHR agonist, quantitative high throughput screening, qHTS, HTS, probe identification, CNG, cAMP, cyclic nucleotide gated ion channel PubChem
# [2] = target: Thyrotropin receptor (Homo sapiens) (UniProt P16473); assay: as above; settings: HEK293-CNG-TSHR cells (CNG channel as cAMP sensor), membrane potential dye, cAMP; series mostly up to 57.1 µM
# Source text: as §1, §2, §3, §4, §5, §6, §7, §8, §9, §10, §11
# Potency means the concentration at half of the fitted maximal effect.
# Thyrotropin receptor (Homo sapiens), sequence (P16473 whole entry, looked up): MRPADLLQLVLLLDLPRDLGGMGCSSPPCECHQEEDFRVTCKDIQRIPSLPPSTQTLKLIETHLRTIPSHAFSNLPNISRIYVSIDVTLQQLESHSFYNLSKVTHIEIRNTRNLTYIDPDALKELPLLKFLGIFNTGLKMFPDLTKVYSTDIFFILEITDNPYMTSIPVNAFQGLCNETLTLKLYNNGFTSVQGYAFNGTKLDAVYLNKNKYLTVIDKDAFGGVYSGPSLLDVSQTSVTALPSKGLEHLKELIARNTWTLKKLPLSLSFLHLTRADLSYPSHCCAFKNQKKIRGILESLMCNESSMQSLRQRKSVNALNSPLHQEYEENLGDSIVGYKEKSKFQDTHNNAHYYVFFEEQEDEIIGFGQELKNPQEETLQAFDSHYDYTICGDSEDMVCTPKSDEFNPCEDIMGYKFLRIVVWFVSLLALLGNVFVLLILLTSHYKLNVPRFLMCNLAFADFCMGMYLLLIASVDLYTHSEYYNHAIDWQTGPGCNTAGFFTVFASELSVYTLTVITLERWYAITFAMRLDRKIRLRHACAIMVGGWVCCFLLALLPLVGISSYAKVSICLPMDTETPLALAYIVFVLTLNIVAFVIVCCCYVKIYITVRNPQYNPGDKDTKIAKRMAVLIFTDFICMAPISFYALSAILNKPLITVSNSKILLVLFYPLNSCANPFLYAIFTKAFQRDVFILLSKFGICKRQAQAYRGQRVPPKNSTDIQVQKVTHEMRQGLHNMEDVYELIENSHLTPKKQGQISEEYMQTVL
SMILES,activation [1],Potency [2],activation [2]
CCCCNc1nc2c(c(=O)[nH]c(=O)n2C)n1CCOc1ccccc1,0.873%,inactive,
Cn1c(=O)n(C)c2cc(CNc3ccc(N4CCOCC4)c(C(=O)O)c3)ccc21,3.63%,inactive,
CCOC(=O)c1cccc(NC(=O)C2CCCN(S(=O)(=O)c3cnc[nH]3)C2)c1 (stereo not drawn),5.88%,inactive,
O=C(O)c1cc(S(=O)(=O)N2CCCCCC2)c(Cl)cc1Cl,9.56%,,12.9% [at 11.4 µM] (inactive)
CC(=O)OCC1OC(C#Cc2ccccc2Cl)C=CC1OC(C)=O (stereo not drawn),-0.512%,,0.546% [at 11.4 µM] (inactive)
O=C1C(c2[nH]c3ccccc3c2O)=Nc2ccccc21,-17.9%,inactive,
Cc1ccc(S(=O)(=O)N2CCCC2CO)cc1 (stereo not drawn),-3.4%,,-5.75% [at 11.4 µM] (inactive)
Cc1ccc2nc(-c3ccccc3)cc(C(=O)O)c2c1,-5.12%,inactive,
COC(=O)[C@@]1(C)C=C[C@@H](Cc2ccccc2)N1C(C)=O,15.2%,inactive,
Cc1cccc(Br)c1,15%,inactive,
Cn1c(=O)c(-c2ccccc2)nc2cnc(N3CCNCC3)nc21,4.18%,inactive,
CC(C)CO/N=C1/C[C@@H](O)[C@@H](O)[C@@H]2[C@@H]3C(=O)N(C[C@@H]4CCCO4)C(=O)[C@H]3CC[C@@H]12,4.27%,,-4.09% [at 11.4 µM] (inactive)
CCC1C(C#N)=C(SC)NC2=C1C(=O)CC(C)(C)C2 (stereo not drawn),9.37%,,4.61% [at 11.4 µM] (inactive)
CC(C)(C)[Si](OCC[C@@H]1C[C@@]1(C)[C@@H](NP(=O)(c1ccccc1)c1ccccc1)c1ccccc1)(c1ccccc1)c1ccccc1,13.3%,inactive,
Cc1nc2cnc(N3CCNCC3)nc2n(CCc2ccccc2)c1=O,9.57%,inactive,
Cc1cccc(C(=O)O)c1[N+](=O)[O-],15%,inactive,
C[C@@H]1/C=C\CC(=O)OC[C@H]2O[C@@H](C=C[C@@H]2O)[C@H](C)/C=C\CC(=O)OC[C@H]2O[C@H]1C=C[C@@H]2O,-6.65%,,-3.42% [at 11.4 µM] (inactive)
COC(=O)C1=C(C)N(Cc2ccccc2)C2=C3C(=O)N(c4ccccc4)C(=O)C3[C@@](O)(C(=O)OC)C(=O)N2C1c1ccccc1 (stereo partly drawn),9.18% and 2.67%,,-0.785% [at 11.4 µM] (inactive) and 7.43% [at 11.4 µM] (inactive)
Cn1c(=O)[nH]c(=O)c2c1nc(NCCCn1ccnc1)n2Cc1cccc(Br)c1,20.4%,20 µM (active),
O=C(CN1C(=O)NC2(CCCCC2)C1=O)NCCC1=CCCCC1,3.28%,12.6 µM (active),
CN1CCN(Cc2c(O)ccc3c2oc(=O)c2ccccc23)CC1,13.2%,inactive,
C/C(CCN1CCc2nc(-c3ccccc3)c(-c3ccccc3)cc2C1)=N\O[C@@H](C)c1cn([C@@H]2COC[C@@H]2O)nn1,0.56%,,6.46% [at 11.4 µM] (inactive)
O=C(O)CCC(=O)NCc1ccc2[nH]c3c(c2c1)CCCC3,-0.484%,inactive,
CCOC(=O)c1cnc2sccn2c1=O,5.11%,inactive,
